Measurements from PubChem BioAssay (EPA / NIEHS).
“And” between values parts separate entries of the source, which are not always exact repeats. Equal entries are not always repeated. Results filed as inconclusive are left out. More than one record can exist for a structure, and the calls need not agree. The source made the active and inactive calls. How the source made its calls, unless noted: active means hit-call score of the fitted dose curve at least 0.9, where 1 is the maximum; inactive means score below 0.9.

Legend:
[1] = read-out: CD69, CD69 (gene 969); test: BSK_LPS_CD69: BioMAP Diversity Plus: LPS Assay for CD69 Biomarker Activity (AID 2284303); settings: primary human HUVEC with PBMC
Summary of the method: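 Human umbilical vein endothelial cells co-cultured with PBMC under LPS stimulation, chemical exposure 24 h; cell-surface CD69 measured by ELISA and fitted in the positive direction versus DMSO.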

[2] = IUF_NPC3_neuronal_differentiation_120hr: Leibniz Research Institute for Environmental Medicine (IUF) 120-hour Neuronal Differentiation Assay (NPC3) (AID 2284301)
Experimental: IUF_NPC2-5 is a cell-based, multiplexed assay that uses hNPC, a human primary neural progenitor cells, with measurements taken at 72 or 120 hours after chemical dosing in a 96-well plate. Human neural progenitor cells (hNPC) are generated from human fetal brain cortex at gestational week (GW) 16-19. In the neural progenitor cell migration and differentiation assay (NPC2-5), hNPCs grown as spheres are plated on an extracellular matrix and migrate and differentiate out of the sphere core. The processes radial glia migration, neuronal and oligodendrocyte migration as well as neuronal differentiation, neuronal morphology and oligodendrocyte differentiation are studied using automated phase contrast imaging and automated fluorescence imaging in combination with high content image analysis. In parallel, the cell viability is assessed using an alamar blue viability assay and the cytotoxicity using a lactate dehydrogenase dependent membrane integrity assay.IUF_NPC3_neuronal_differentiation_120hr is one of 12 assay components measured from the IUF_NPC2-5 assay. Neuronal differentiation is determined as the number of all TUBB3 positive cells in percent of the number of Hoechst-positive nuclei in the total neurosphere migration area (see IUF_NPC2a_ glia_migration_120hr) after 120 hr of migration/differentiation. Neurons are automatically identified using a convolutional neural network (CNN) that was trained using manually annotated images of differentiated neurons. Data from the IUF_NPC3_neuronal_differentiation_120hr component was analyzed at the endpoint IUF_NPC3_neuronal_differentiation_120hr in the positive analysis fitting direction relative to DMSO as the negative control and baseline of activity. Using a type of differentiation reporter, gain or loss-of-signal activity can be used to understand developmental effects.
(§1) Culture protocol: After the cell expansion period the cells are cultured for up to four weeks in which they are passaged every week as described in 3.6. Between one to three days after passaging spheres at a size of 0.3 mm are picked for the test method. […] Therefore, half of the test condition solution (e.g. solvent control or compound dilution) is replaced by freshly prepared test condition solution.Test Method: Migration distance and cytotoxicity is determined after 72 hours based on brightfield images of each well. […] On the ICC images, migration after 120 hours, neuronal and oligodendrocyte number, neuronal morphology and neuron/oligodendrocyte specific migration is assessed. immunocytochemical staining (ICC) generates an image for each sphere. The plates are scanned using an automated high content imaging device and all nuclei and their positions are determined automatically based on their intensity and size. […]

[3] = IUF_NPC4_neurite_length_120hr: Leibniz Research Institute for Environmental Medicine (IUF) 120-hour Neuronal Morphology Assay for Neurite Length (NPC4) (AID 2284302)
Experimental: IUF_NPC2-5 is a cell-based, multiplexed assay that uses hNPC, a human primary neural progenitor cells, with measurements taken at 72 or 120 hours after chemical dosing in a 96-well plate. Human neural progenitor cells (hNPC) are generated from human fetal brain cortex at gestational week (GW) 16-19. In the neural progenitor cell migration and differentiation assay (NPC2-5), hNPCs grown as spheres are plated on an extracellular matrix and migrate and differentiate out of the sphere core. The processes radial glia migration, neuronal and oligodendrocyte migration as well as neuronal differentiation, neuronal morphology and oligodendrocyte differentiation are studied using automated phase contrast imaging and automated fluorescence imaging in combination with high content image analysis. In parallel, the cell viability is assessed using an alamar blue viability assay and the cytotoxicity using a lactate dehydrogenase dependent membrane integrity assay.IUF_NPC4_neurite_length_120hr is one of 12 assay components measured from the IUF_NPC2-5 assay. The neurite length at 120 hr is the mean length in um of all neurons (see IUF_NPC3_neuronal_differentiation_120hr) that are identified by the skeletonization algorithm in Omnisphero.Data from the IUF_NPC4_neurite_length_120hr component was analyzed at the endpoint IUF_NPC4_neurite_length_120hr in the positive analysis fitting direction relative to DMSO as the negative control and baseline of activity. Using a type of differentiation reporter, gain or loss-of-signal activity can be used to understand developmental effects.
as §1, with “method. For the assessment of neural progenitor cell migration and differentiation, the spheres are plated on poly-D-lysine/laminin coated 96-well flat bottom plates in differentiation medium (N2) to initiate migration and differentiation. Thereby one 0.3 mm big sphere is plated in the middle of a well.” for “method.”

[4] = IUF_NPC5_oligodendrocyte_differentiation_120hr: Leibniz Research Institute for Environmental Medicine (IUF) 120-hour Oligodendrocyte Differentiation Assay (NPC5) (AID 2284304; active means hit-call score of the fitted dose curve at least 0.9, where 1 is the maximum;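 further: share of O4-positive cells among Hoechst nuclei found by CNN image analysis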)
Summary of the method: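 Oligodendrocyte differentiation was scored after 120 h as the O4-positive share of Hoechst-stained nuclei across the neurosphere migration area, using a trained convolutional neural network on high-content fluorescence images. Human fetal neural progenitor spheres were dosed from day 0, normalised to DMSO.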

[5] = IUF_NPC4_neurite_area_120hr: Leibniz Research Institute for Environmental Medicine (IUF) 120-hour Neuronal Morphology Assay for Neurite Area (NPC4) (AID 2284305; active means hit-call score of the fitted dose curve at least 0.9, where 1 is the maximum)
Summary of the method: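 Human fetal cortex-derived neural progenitor spheres (0.3 mm, GW 16-19) plated on poly-D-lysine/laminin in N2 differentiation medium and exposed from day 0 for 120 h across 7 concentrations plus solvent control. Neurite area is mean pixel area per TUBB3-positive neuron via skeletonization, analysed relative to DMSO.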

[6] = IUF_NPC2-5_cytotoxicity_72hr: Cytotoxicity Assessment at 72 hours in the Leibniz Research Institute for Environmental Medicine (IUF) Neural Progenitor Cell Migration and Differentiation Assay for Cytotoxicity (NPC2-5) (AID 2284306; active means hit-call score of the fitted dose curve at least 0.9, where 1 is the maximum;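 further: LDH release into supernatant measured by resorufin fluorescence marking membrane damage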)
Summary of the method: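 Human fetal (GW 16-19) neural progenitor spheres, 0.3 mm, plated on poly-D-lysine/laminin in N2 differentiation medium and exposed from day 0 to 7 concentrations plus solvent control (DMSO ≤0.1%). LDH-dependent resazurin-to-resorufin fluorescence in supernatant at 72 h.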

[7] = IUF_NPC2-5_cytotoxicity_120hr: Cytotoxicity Assessment at 120 hours in the Leibniz Research Institute for Environmental Medicine (IUF) Neural Progenitor Cell Migration and Differentiation Assay (NPC2-5) (AID 2284307; active means hit-call score of the fitted dose curve at least 0.9, where 1 is the maximum;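 on AC50: LDH released into supernatant as membrane damage marker via resorufin fluorescence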)
Summary of the method: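 Sphere plating starts differentiation and exposure together at day 0. Compound solution is half-replaced on day 3. At 120 h, medium supernatant is taken for an LDH membrane-integrity read based on resazurin reduction to resorufin fluorescence.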

[8] = IUF_NPC2-5_cell_number_120hr: Cell Number Assessment at 120 hours in the Leibniz Research Institute for Environmental Medicine (IUF) Neural Progenitor Cell Migration and Differentiation Assay (NPC2-5) (AID 2284308);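 further: count of Hoechst-stained nuclei in migration zone around plated human neural progenitor spheres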
Experimental: IUF_NPC2-5 is a cell-based, multiplexed assay that uses hNPC, a human primary neural progenitor cells, with measurements taken at 72 or 120 hours after chemical dosing in a 96-well plate. Human neural progenitor cells (hNPC) are generated from human fetal brain cortex at gestational week (GW) 16-19. In the neural progenitor cell migration and differentiation assay (NPC2-5), hNPCs grown as spheres are plated on an extracellular matrix and migrate and differentiate out of the sphere core. The processes radial glia migration, neuronal and oligodendrocyte migration as well as neuronal differentiation, neuronal morphology and oligodendrocyte differentiation are studied using automated phase contrast imaging and automated fluorescence imaging in combination with high content image analysis. In parallel, the cell viability is assessed using an alamar blue viability assay and the cytotoxicity using a lactate dehydrogenase dependent membrane integrity assay.IUF_NPC2-5_cell number_120hr is one of 12 assay components measured from the IUF_NPC2-5 assay. The cell number at 120 hr is assessed as the number of all Hoechst-positive nuclei identified in the migration area (see IUF_NPC2a_ glia_migration_120hr).Data from the IUF_NPC2-5_cell_number_120hr component was analyzed at the endpoint IUF_NPC2-5_cell_number_120hr in the positive analysis fitting direction relative to DMSO as the negative control and baseline of activity. Using a type of viability reporter, gain or loss-of-signal activity can be used to understand viability effects.
as §1, with “method. For the assessment of neural progenitor cell migration and differentiation, the spheres are plated on poly-D-lysine/laminin coated 96-well flat bottom plates in differentiation medium (N2) to initiate migration and differentiation. Thereby one 0.3 mm big sphere is plated in the middle of a well.” for “method.”

Structure (SMILES): C=CC(=O)OCCC(F)(F)C(F)(F)C(F)(F)C(F)(F)C(F)(F)C(F)(F)C(F)(F)C(F)(F)F
- outcome [1]: inactive

Structure (SMILES): CCCCCCCCCCCC
- AC50 [1]: 30.1 µM (active)
- outcome [1]: inactive

Structure (SMILES): O=C(CC(=O)C(F)(F)C(F)(F)C(F)(F)F)c1cccs1
- outcome [1]: inactive

Structure (SMILES): CC(C)c1c(C(=O)Nc2ccccc2)c(-c2ccccc2)c(-c2ccc(F)cc2)n1CC[C@@H](O)C[C@@H](O)CC(=O)O
- outcome [2]: inactive
- outcome [3]: inactive
- outcome [4]: inactive
- outcome [5]: inactive
- AC50 [6]: 2540 nM (active)
- AC50 [7]: 1750 nM (active)
- outcome [8]: inactive

Structure (SMILES): Oc1ccc(Cc2ccccc2O)cc1
- outcome [1]: inactive

Structure (SMILES): CN(Cc1cnc2nc(N)nc(N)c2n1)c1ccc(C(=O)N[C@@H](CCC(=O)O)C(=O)O)cc1
- outcome [1]: inactive

Structure (SMILES): Oc1c(Cl)cc(Cl)cc1Sc1cc(Cl)cc(Cl)c1O
- AC50 [1]: 24.3 µM (active) and 27.4 µM (active)

Structure (SMILES): O=C(O)CCC(F)(F)C(F)(F)C(F)(F)C(F)(F)C(F)(F)C(F)(F)F
- outcome [1]: inactive

Structure (SMILES): O=C1NS(=O)(=O)c2ccccc21
- outcome [2]: inactive
- outcome [3]: inactive
- outcome [1]: inactive
- outcome [4]: inactive
- outcome [5]: inactive
- outcome [6]: inactive
- outcome [7]: inactive
- outcome [8]: inactive

Structure (SMILES): O=P(O)(O)CCC(F)(F)C(F)(F)C(F)(F)C(F)(F)C(F)(F)C(F)(F)C(F)(F)C(F)(F)F
- outcome [1]: inactive

Structure (SMILES): O=S(=O)(O)C(F)(F)C(F)(F)C(F)(F)C(F)(F)C(F)(F)C(F)(F)C(F)(F)C(F)(F)C(F)(F)C(F)(F)F
- AC50 [1]: 14.6 µM (active) and 3.91 µM (active)

Structure (SMILES): CN(CCO)S(=O)(=O)C(F)(F)C(F)(F)C(F)(F)C(F)(F)C(F)(F)C(F)(F)C(F)(F)C(F)(F)F
- outcome [1]: inactive
